In all, about 2,300 compounds went through this assay and about 330 (14%) showed activity.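 Rule for the calls: active = median modified Z-score above 1.96; inactive = 1.96 or below.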 The list is a sample of the results.
The compounds below were run on HepG2 Srxn1-GFP reporter cells (+30 nM CDDO-Me) (assay: Srxn1-GFP intensity median modified Z-score relative to plate median; higher = stronger NRF2 / oxidative stress reporter activation, active = hit call of the paper). Conditions: 10 µM; exposure time: 24h.
In short: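 Values give the median, over replicates, of the modified Z-score of GFP intensity on each plate. HepG2 Srxn1-GFP BAC reporter cells were co-treated for 24 h with an NRF2 activator at 30 nM and compound at 10 μM (≤0.1% DMSO) in three replicate plates, then analysed per cell for cytoplasmic GFP on confocal images with at least 100 cells. Scaling used 1.4826 × median absolute deviation.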

Compound | Srxn1-GFP intensity median modified Z-score
Oc1ccc(C=Cc2cc(O)cc(O)c2)cc1 [euspeclibcmpd1411] | 12.1 (active)
CCN(CC)CCOc1ccc2c(c1)C(=O)c1cc(OCCN(CC)CC)ccc1-2 [euspeclibcmpd940] | 5.93 (active)
COC(=O)C[C@H]1C(C)(C)[C@@H](OC(C)=O)C2CC3C4CC(=O)O[C@@H](c5ccoc5)[C@]4(C)CCC3[C@@]1(C)C2=O (stereo partly drawn) [euspeclibcmpd1596] | 1.31 (inactive)
CC1(C)CCC[C@]2(C)[C@H]3CC(=O)O[C@]3(C)CC[C@@H]12 [euspeclibcmpd1513] | 11.6 (active)
CCN(CC)CCc1nc(-c2ccccc2)no1 [euspeclibcmpd2430] | 10.5 (active)
COc1cc(-c2coc3cc(O)c(OC)c(O)c3c2=O)cc(O)c1OC [euspeclibcmpd1394] | 1.24 (inactive)
CN1CCC(c2c3ccccc3cc(=O)c3sccc23)CC1 [euspeclibcmpd331] | 0.863 (inactive)
CN(C)CCOC(=O)COc1ccc(Cl)cc1 [euspeclibcmpd1131] | -0.393 (inactive)
COc1ccc(-c2oc3cc(OC)c(OC)c(OC)c3c(=O)c2OC)cc1OC [euspeclibcmpd1579] | 0.934 (inactive)
CC(=O)CC(c1ccccc1)c1c(O)c2ccccc2oc1=O (stereo not drawn) [euspeclibcmpd321] | 5.96 (active)
CON [euspeclibcmpd1358] | -0.128 (inactive)
CC(C)(Oc1ccc(Cl)cc1)C(=O)O [euspeclibcmpd1029] | -0.706 (inactive)
NC(=O)NC(CC(=O)O)C(=O)O (stereo not drawn) | 1.02 (inactive)
O=C(/C=C/c1ccccc1)c1ccc(O)cc1 [euspeclibcmpd1718] | 12.6 (active)
N=c1[nH]cnc(=Nc2ccc(Cl)cc2)[nH]1 [euspeclibcmpd2344] | 0.164 (inactive)
CCCC(=O)N=c1[nH]cnc2c1ncn2C1O[C@@H]2COP(=O)(O)O[C@H]2[C@H]1OC(=O)CCC (stereo partly drawn) [euspeclibcmpd1111] | 0.97 (inactive)
Nc1ccc(S(=O)(=O)N=c2cc[nH]n2-c2ccccc2)cc1 [euspeclibcmpd1061] | 0.53 (inactive)
COc1cc(C=CC(=O)O)cc(OC)c1O [euspeclibcmpd1663] | -0.0893 (inactive)
NCc1ccccc1CC(=O)NC1C(=O)N2C(C(=O)O)=C(CSc3nnnn3CC(=O)O)CSC12 (stereo not drawn) [euspeclibcmpd506] | -0.382 (inactive)
COc1ccc(CC(=O)c2ccc(O)cc2O)cc1 [euspeclibcmpd1699] | 1.77 (inactive)
CCC(/C=C/[C@@H](C)[C@H]1CCC2C3CC=C4C[C@@H](O)CC[C@]4(C)C3CC[C@@]21C)C(C)C (stereo partly drawn) [euspeclibcmpd1549] | -0.0971 (inactive)
CC(=O)C1CCC2C3CC(C)=C4CC(=O)CC[C@]4(C)C3[C@@H](O)C[C@]12C (stereo partly drawn) [euspeclibcmpd179] | -0.562 (inactive)
CC1(C)C2CCC1(CS(=O)(=O)O)C(=O)C2=Cc1ccc(C=C2C(=O)C3(CS(=O)(=O)O)CCC2C3(C)C)cc1 [euspeclibcmpd1829] | 1.49 (inactive)

Compound | Srxn1-GFP intensity median modified Z-score
CC(CCC(=O)O)[C@H]1CCC2C3CC[C@@H]4C[C@H](O)CC[C@]4(C)C3C[C@H](O)[C@@]21C (stereo partly drawn) [euspeclibcmpd2112] | -0.195 (inactive)
Cc1cccc(N(C)C(=S)Oc2ccc3ccccc3c2)c1 [euspeclibcmpd299] | 8.23 (active)
C[C@@H]1CC2C3CC(F)=C4CC(=O)C=C[C@]4(C)[C@@]3(F)[C@@H](O)C[C@]2(C)[C@@]1(O)C(=O)COC(=O)C(C)(C)C (stereo partly drawn) [euspeclibcmpd128] | -0.646 (inactive)
O=C(/C=C/c1ccccc1)c1ccc(O)cc1 | 4.36 (active)
NC(=O)c1cc[n+](C=C2CSC3C(NC(=O)C(c4ccccc4)S(=O)(=O)O)C(=O)N3C2C(=O)O)cc1 (stereo not drawn) [euspeclibcmpd2133] | -0.143 (inactive)
CC(=O)OCC(=O)[C@@]1(O)CC[C@H]2[C@@H]3CCC4=CC(=O)CC[C@]4(C)[C@H]3C(=O)C[C@]21C | 0.314 (inactive)
CN1C2CC[C@H]1C[C@@H](OC(=O)C(O)c1ccccc1)C2 (stereo partly drawn) [euspeclibcmpd2075] | 0.0546 (inactive)
CCCOc1ccc(C(=O)OCCN(CC)CC)cc1N [euspeclibcmpd842] | -0.601 (inactive)
O=c1[nH]cnc2c1ncn2C1O[C@H](CO)[C@@H](O)[C@H]1O (stereo partly drawn) [euspeclibcmpd1256] | -0.544 (inactive)
CCC[C@@H]1CC(C(=O)N[C@H]([C@H]2O[C@H](SC)[C@H](O)[C@@H](O)[C@H]2O)[C@H](C)O)N(C)C1 (stereo partly drawn) [euspeclibcmpd172] | 0.221 (inactive)
COc1cc(O)c2c(=O)cc(C)oc2c1CC=C(C)C [euspeclibcmpd1598] | 2.54 (active)
CC(C(=O)O)C1CCC2C3CC=C4CC(O)CCC4(C)C3CCC12C (stereo not drawn) [euspeclibcmpd1985] | 0.801 (inactive)
CCCOc1ccccc1-c1nc(=O)c2[nH]nnc2[nH]1 [euspeclibcmpd2036] | -0.165 (inactive)
COc1ccc(-c2coc3c4c(c(CC=C(C)C)c(O)c3c2=O)OC(C)(C)C=C4)cc1OC [euspeclibcmpd2204] | -0.479 (inactive)
CN(C)CC/C=C1\c2ccccc2Sc2ccc(Cl)cc21 [euspeclibcmpd538] | -1.04 (inactive)
CC(C)=CC1C(C(=O)O)C1(C)C (stereo not drawn) [euspeclibcmpd2019] | 0.889 (inactive)
Oc1ccc(C(O)O)[nH]1 [euspeclibcmpd1237] | -0.421 (inactive)
CCCCC(CC)CN1CN(CC(CC)CCCC)CC(C)(N)C1 (stereo not drawn) [euspeclibcmpd1036] | 14.2 (active)
O=C(CCc1ccc(O)cc1)c1c(O)cc(O)cc1O[C@@H]1O[C@H](CO)[C@@H](O)[C@H](O)[C@H]1O [euspeclibcmpd1493] | -0.343 (inactive)
Cc1c(C(=O)O)sc(S(=O)(=O)N2CCN(C(=O)CC3CCCC3)CC2)c1C(=O)O | 0.344 (inactive)
CN=C(C[N+](=O)[O-])NCCSCc1csc(CN(C)C)n1 [euspeclibcmpd900] | -0.00145 (inactive)
CC1(C)O[C@@H]2CC3C4CC(F)=C5CC(=O)C=C[C@]5(C)[C@@]4(F)[C@@H](O)C[C@]3(C)[C@]2(C(=O)CO)O1 (stereo partly drawn) [euspeclibcmpd129] | 0.0501 (inactive)
CC(=O)O[C@@H]1CC2C(C)(C)C(=O)CC[C@]2(C)C2CC[C@@]3(C)[C@H](c4ccoc4)OC(=O)C4OC43[C@@]21C (stereo partly drawn) [euspeclibcmpd1587] | 32.1 (active)

Compound | Srxn1-GFP intensity median modified Z-score
COc1cc(C(=O)OCCCN2CCCN(CCCOC(=O)c3cc(OC)c(OC)c(OC)c3)CC2)cc(OC)c1OC [euspeclibcmpd1946] | 6.07 (active)
CC(=O)O[C@@H]1CC2C(C)(C)C(=O)C=C[C@]2(C)C2CC[C@@]3(C)[C@H](c4ccoc4)OC(=O)C4O[C@]43[C@@]21C (stereo partly drawn) [euspeclibcmpd1359] | 23.9 (active)
Cc1onc(-c2ccccc2)c1C(=O)NC1C(=O)N2C1SC(C)(C)C2C(=O)O (stereo not drawn) [euspeclibcmpd2397] | -0.382 (inactive)
O=C(O)c1cc(N=Nc2ccc(O)c(C(=O)O)c2)ccc1O [euspeclibcmpd2114] | -0.278 (inactive)
C[n+]1cc2c3c(ccc2c2ccc4cc5c(cc4c21)OCO5)OCO3 [euspeclibcmpd10] | 0.32 (inactive)
CN(C)c1cc(NC(=O)CNC(C)(C)C)c(O)c2c1C[C@H]1C[C@H]3[C@H](N(C)C)C(=O)C(C(N)=O)C(=O)[C@@]3(O)C(=O)C1C2=O (stereo partly drawn) [euspeclibcmpd1297] | -0.316 (inactive)
COc1cc2[nH]c(N3CCN(C(=O)c4ccco4)CC3)nc(=N)c2cc1OC [euspeclibcmpd1302] | -0.393 (inactive)
COc1cc(C)c2c(=O)c(-c3ccccc3)coc2c1 [euspeclibcmpd1711] | 0.917 (inactive)
COC(=O)C1CCN(C(=O)C(OC(=O)C2CCC(=O)NC2)C(C)C)CC1 (stereo not drawn) | 0.378 (inactive)
CCOc1ccc(C(=O)c2cc(O)c(OC)c(OC)c2O)cc1 [euspeclibcmpd2089] | -0.551 (inactive)
C=CC[C@]1(O)CCC2C3=C(C=C[C@@]21C)C1=C(CC3)CC(=O)CC1 (stereo partly drawn) [euspeclibcmpd848] | 0.704 (inactive)
N=c1[nH]nc(-c2cccc(Cl)c2Cl)c(=N)[nH]1 [euspeclibcmpd829] | -0.0242 (inactive)
C#CCCCCCCCCCCCc1ccco1 [euspeclibcmpd2261] | -0.224 (inactive)
CCC1CS/C(=N\c2ccc(Cl)c(Cl)c2)N1C(=O)CC1CC2CCC1C2 (stereo not drawn) | 1.31 (inactive)
Cc1c(NC(=O)CCc2cccnc2)c(=O)n(-c2ccccc2)n1C | 1.03 (inactive)
O=C(O)CN(CCN(CC(=O)O)CC(=O)O)CCN(CC(=O)O)CC(=O)O [euspeclibcmpd916] | -0.735 (inactive)
CC(=O)NC(CCC(C)C)C(=O)O (stereo not drawn) | 1.23 (inactive)
O=C1OC(CN2CCOCC2)CN1/N=C/c1ccc([N+](=O)[O-])o1 (stereo not drawn) [euspeclibcmpd1273] | 0.605 (inactive)
NC(=O)Nc1[nH]c(=O)[nH]c1O [euspeclibcmpd347] | -0.31 (inactive)
Cc1cc[nH]c(=NS(=O)(=O)c2ccc(N)cc2)n1 [euspeclibcmpd275] | -0.506 (inactive)
COc1c(O)cccc1O [euspeclibcmpd1665] | 3.35 (active)
CCC(C)C1NC(=O)C(CCNCS(=O)(=O)O)NC(=O)C(NC(=O)C(CCNCS(=O)(=O)O)NC(=O)C(NC(=O)C(CCNCS(=O)(=O)O)NC(=O)CCCCC(C)C)C(C)O)CCNC(=O)C(C(C)O)NC(=O)C(CCNCS(=O)(=O)O)NC(=O)C(CCNCS(=O)(=O)O)NC(=O)C(C(C)CC)NC1=O (stereo not drawn) [euspeclibcmpd2131] | 0.0847 (inactive)
